Data: PubChem BioAssay (NCI)
The panel holds about 83,000 compounds, 20% with a hit somewhere; the sample as a whole holds those more often.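 Compound tested at a single concentration for 48 hours in 96-well plates; a percent growth value below 10 was scored as active.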 Calls of active or inactive are those of the source.

What was measured:
Assay in all cases: NCI-60 one-dose screen, 48 h (100 = growth as untreated, 0 = no growth, -100 = all killed)
Settings in all cases: 10 µM unless noted
[1] = system: DU-145 prostate
[2] = system: K-562 leukemia
[3] = system: MALME-3M melanoma
[4] = system: MDA-MB-231 breast
[5] = system: RXF 393 renal
[6] = system: SF-268 CNS
[7] = system: SF-295 CNS
[8] = system: SF-539 CNS
[9] = system: UACC-257 melanoma
[10] = system: M14 melanoma
[11] = system: HCT-15 colon
[12] = system: HT29 colon
[13] = system: SNB-75 CNS
[14] = system: SNB-19 CNS
[15] = system: U251 CNS
[16] = system: PC-3 prostate
[17] = system: SK-MEL-5 melanoma
[18] = system: UACC-62 melanoma
[19] = system: SK-MEL-28 melanoma

Measured: growth

NS(=O)(=O)c1ccc(N=Nc2c(O)n(CC(=O)Nc3ccccc3)c3ccccc23)cc1
inactive: [1] 21.2% | [2] 14.7% | [3] 20.7% | [5] 48.9% | [6] 75.3% | [7] 13.3% | [9] 61.5% | [10] 11.2% | [11] 16% | [13] 42.2% | [14] 20.2% | [16] 20.8% | [17] 24.6% | [18] 22.1%
active: [4] -9.74% | [8] -27.2% | [12] 2.37% | [15] -15.1% | [19] -2.1%

COc1cccc(COc2ccc(NC(=O)Nc3ccc(Cl)c(C(F)(F)F)c3)cc2)c1
inactive: [1] 44.6% | [2] 27.1% | [4] 52% | [5] 51.7% | [6] 71.1% | [7] 19.7% | [8] 49.6% | [9] 60.9% | [10] 62.6% | [11] 11.8% | [12] 43.5% | [13] 32.1% | [14] 24.6% | [15] 31.8% | [16] 16.3% | [18] 38% | [19] 69.6%
active: [3] 1.5% | [17] -77%

Cc1ccc(NCC(=O)Cn2cc(COc3ccc(C=Nc4cnc5ccccc5c4)cc3)nn2)cc1
inactive: [1] 119% | [2] 102% | [3] 102% | [4] 107% | [5] 125% | [6] 123% | [7] 107% | [8] 104% | [9] 105% | [10] 105% | [11] 112% | [12] 116% | [13] 111% | [14] 97.9% | [15] 101% | [16] 106% | [17] 102% | [18] 97.8% | [19] 112%

Nc1nc(C(F)(F)F)cs1
inactive: [1] 109% | [2] 99.9% | [3] 103% | [4] 117% | [5] 112% | [6] 99.3% | [7] 103% | [8] 106% | [9] 104% | [10] 108% | [11] 104% | [12] 112% | [13] 91.7% | [14] 105% | [15] 103% | [16] 102% | [17] 104% | [18] 101% | [19] 110%
